According to PubChem BioAssay (EPA / NIEHS):
Records with an inconclusive call do not appear. Activity calls are given as the source filed them. How the source made its calls, unless noted: active means hit-call score of the fitted dose curve at least 0.9, where 1 is the maximum; inactive means score below 0.9.

Experiments:
[1] = CCTE_Shafer_MEA_dev_per_burst_spike_percent: CCTE's Neural Network Formation Assay for Percent of Spikes in a Burst, Shafer Lab (AID 2284032)
Outline: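 Value is trapezoidal AUC over recordings on days 5, 7, 9 and 12 of the well-mean fraction of spikes falling in single-electrode bursts; rat cortical cultures exposed continuously from plating, treatment renewed DIV 5 and 9, fitted downward against DMSO.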

[2] = CCTE_Shafer_MEA_dev_active_electrodes_number: CCTE's Neural Network Formation Assay for Number of Active Electrodes, Shafer Lab (AID 2284040; active means hit-call score of the fitted dose curve at least 0.9, where 1 is the maximum)
Outline: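 Counts electrodes per well firing at least 5 spikes/min, recorded on days 5, 7, 9 and 12 in rat cortical cultures dosed continuously from plating (treatment refreshed DIV 5, 9). Value is the area under the curve over recordings, fitted downward relative to DMSO.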

[3] = CCTE_Shafer_MEA_dev_burst_rate: CCTE's Neural Network Formation Assay for Burst Rate, Shafer Lab (AID 2284042)
Outline: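 Primary rat cortical neurons on PEI-coated 48-well MEA plates (laminin added with cells at plating) (16 electrodes/well), exposed from plating to day 12, dosing renewed at DIV 5 and 9. Burst rate averaged over active electrodes, recorded DIV 5, 7, 9, 12, summarized as AUC; loss versus DMSO.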

[4] = CCTE_Shafer_MEA_dev_per_burst_interspike_interval: CCTE's Neural Network Formation Assay for Burst Interspike Interval, Shafer Lab (AID 2284044)
Outline: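 Spontaneous activity of maturing rat cortical networks is recorded on DIV 5, 7, 9 and 12 under chronic compound exposure beginning at plating. Endpoint: burst interspike interval well-mean, collapsed into trapezoidal AUC and fitted in the negative direction relative to DMSO.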

[5] = CCTE_Shafer_MEA_dev_burst_duration_mean: CCTE's Neural Network Formation Assay for Mean Burst Duration, Shafer Lab (AID 2284045);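 on AC50: curve fitted for loss meaning shorter burst duration than DMSO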
Outline: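 Mean single-electrode burst duration (first to last spike), averaged over bursting electrodes per well, then integrated as area-under-curve across recordings at days 5, 7, 9 and 12. Rat cortical cultures on MEAs, compound present from plating, refreshed at feeds.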

[6] = CCTE_Shafer_MEA_dev_interburst_interval_mean: CCTE's Neural Network Formation Assay for Mean Interburst Interval, Shafer Lab (AID 2284046);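 further: well-mean interburst interval of bursting electrodes as AUC over four recording days; curve fitted for decrease in interburst interval relative to DMSO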
Outline: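 Recordings on days 5, 7, 9 and 12 give well-mean interburst interval across actively bursting electrodes, summarized as area under the curve. Cultures: rat cortical neurons, continuous exposure from day 0, compound renewed at feeds; decrease analyzed versus DMSO.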

[7] = CCTE_Shafer_MEA_dev_inter_network_spike_interval_mean: CCTE's Neural Network Formation Assay for Mean Inter-network Spike Interval, Shafer Lab (AID 2284047)
Outline: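 Primary rat cortical neurons on 16-electrode MEA wells, exposed from plating day 0 through DIV 12, compound renewed at DIV 5 and 9 media changes. Mean interval between network-spike peaks recorded DIV 5, 7, 9, 12; collapsed as trapezoidal AUC, fitted downward versus DMSO.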

[8] = CCTE_Shafer_MEA_dev_network_spike_number: CCTE's Neural Network Formation Assay for Number of Network Spikes, Shafer Lab (AID 2284048);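 further: synchronized bursts across electrodes counted on days 5 7 9 12 and integrated as AUC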
Outline: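 Number of network spikes (coordinated firing across electrodes) recorded on days 5, 7, 9 and 12 and summarised as area under the curve. Rat cortical cultures on MEA, continuous compound exposure with full medium/treatment exchange at DIV 5 and 9.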

[9] = CCTE_Shafer_MEA_dev_network_spike_peak: CCTE's Neural Network Formation Assay for Mean Number of Electrodes in Network Spike, Shafer Lab (AID 2284049)
Outline: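 Rat cortical primary culture, 1.5 x 10^5 cells/well, 48-well MEA (16 electrodes/well). Dosing day 0 through DIV 12, full media/compound exchange DIV 5, 9. AxIS adaptive spike detection; AUC over days 5/7/9/12; loss-of-signal vs DMSO.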

[10] = CCTE_Shafer_MEA_dev_spike_duration_mean: CCTE's Neural Network Formation Assay for Mean Spike Duration, Shafer Lab (AID 2284051);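 further: mean network spike duration pooled as area under curve over DIV 5 to 12 recordings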
Outline: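 Primary rat cortical neurons on 16-electrode MEA wells (PEI-coated, laminin in plating drop), exposed from plating through DIV 12 with compound renewed at DIV 5 and 9. Mean network-spike duration recorded DIV 5, 7, 9, 12; trapezoidal AUC across days, DMSO baseline.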

[11] = CCTE_Shafer_MEA_dev_network_spike_duration_std: CCTE's Neural Network Formation Assay for Standard Deviation of Network Spike Duration, Shafer Lab (AID 2284052);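 further: hits are decreases in network spike duration SD versus DMSO vehicle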
Outline: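 Primary rat cortical neurons on PEI-coated 16-electrode MEA wells, exposed from plating day 0 through day 12 with compound renewed at DIV 5 and 9. Network spike duration SD recorded on days 5, 7, 9, 12, collapsed as trapezoidal AUC; loss-of-signal fit versus DMSO.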

[12] = CCTE_Shafer_MEA_dev_per_network_spike_spike_number_mean: CCTE's Neural Network Formation Assay for Mean Number of Spikes in a Network Spike, Shafer Lab (AID 2284053)
Outline: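 Primary rat cortical neurons on 48-well, 16-electrode MEA plates were exposed from plating to DIV 12, with dosing renewed on DIV 5 and 9. Spikes per network spike (0.05 s peak window) were recorded on DIV 5, 7, 9 and 12 and collapsed as trapezoidal AUC versus DMSO.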

[13] = CCTE_Shafer_MEA_dev_per_network_spike_spike_percent: CCTE's Neural Network Formation Assay for Percent of Spikes in a Network Spike, Shafer Lab (AID 2284054)
Outline: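 Metric: fraction of spikes falling in a 0.05 s window at network-spike peaks. Recordings were made on days 5, 7, 9 and 12 and collapsed by trapezoidal AUC. Cultures were rat cortical neurons on MEA plates, dosed continuously from plating, re-dosed at media changes.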

[14] = CCTE_Shafer_MEA_dev_LDH: CCTE's Lactate Dehydrogenase Assay for Cytotoxicity in the Neural Network Formation Assay, Shafer Lab (AID 2284068; active means hit-call score of the fitted dose curve at least 0.9, where 1 is the maximum;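 further: exposure for twelve days from plating with re-dosing on DIV 5 and 9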)
Outline: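 Primary rat cortical neurons were plated on PEI/laminin MEA plates and exposed from day 0 for twelve days, with compound renewed at DIV 5 and 9. Cytotoxicity was determined by spectrophotometric LDH assay relative to DMSO.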

[15] = CCTE_Shafer_MEA_dev_mutual_information_norm: CCTE's Neural Network Formation Assay for Mutual Information Normalization, Shafer Lab (AID 2284091)
Outline: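 Shared information across electrodes, tracked on days 5, 7, 9 and 12 of network development and collapsed as trapezoidal area under the curve. Rat cortical cultures were treated continuously from plating, with treatment renewed at feeds on DIV 5 and 9; DMSO baseline, negative-direction fit.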

[16] = CCTE_Shafer_MEA_dev_correlation_coefficient_mean: CCTE's Neural Network Formation Assay for Mean Correlation Coefficient, Shafer Lab (AID 2284093)
Outline: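 Spontaneous activity recorded on days 5, 7, 9 and 12 post-plating; pairwise spike correlations are averaged across active electrodes and collapsed to an area-under-curve. Rat cortical cultures are dosed from plating through 12 days, with compound renewed at media changes.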

[17] = CCTE_Mundy_HCI_Cortical_Synap_Neur_Matur_BPCount: CCTE's Synaptogenesis and Neurite Maturation Assay in rat cortical cells for Branch Point Count, Mundy Lab (AID 2284211)
Outline: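 HCI read-out of branch points from MAP2/synaptophysin/Hoechst immunofluorescence; rat cortical cultures, AraC DIV 5, dosing DIV 7, fixed DIV 12; fit in positive direction vs DMSO baseline.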

[18] = CCTE_Mundy_HCI_Cortical_NOG_NeuriteCount: CCTE's Neurite Outgrowth Assay in rat cortical cells for Neurite Count, Mundy Lab (AID 2284212);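 further: cells fixed about two days after chemical exposure began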
Outline: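 Rat cortical primary cells; compound added 2 h post-plating, 1/10 dilution of working solution. Anti-betaIII-tubulin/AF488 ICC; ArrayScan neurite count vs DMSO.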

[19] = CCTE_Mundy_HCI_Cortical_NOG_NeuriteLength: CCTE's Neurite Outgrowth Assay in rat cortical cells for Neurite Length, Mundy Lab (AID 2284213)
Outline: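 First, rat primary cortical cells were plated and, 2 h later, given test chemical as a 1/10 dilution. Finally, βIII-tubulin immunostaining enabled automated imaging of neurite length.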

[20] = CCTE_Mundy_HCI_Cortical_Synap_Neur_Matur_NeuriteLength: CCTE's Synaptogenesis and Neurite Maturation Assay in rat cortical cells for Neurite Length, Mundy Lab (AID 2284214)
Outline: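 Cultures of rat primary cortical cells received chemical at DIV 7 and were fixed at DIV 12, after glial arrest with AraC at DIV 5. Neurite length was measured by automated imaging of MAP2 immunofluorescence.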

Measured: AC50

CC1(C)S[C@@H]2[C@H](NC(=O)[C@H](N)c3ccccc3)C(=O)N2[C@H]1C(=O)O
active: [5] 22.6 µM
inactive: [1] | [2] | [3] | [4] | [6] | [7] | [8] | [9] | [10] | [11] | [12] | [13] | [14] | [15] | [16] | [17] | [18] | [19] | [20]

CN(C)CCC(c1ccc(Cl)cc1)c1ccccn1 (stereo not given)
inactive: [1] | [2] | [3] | [4] | [5] | [6] | [7] | [8] | [9] | [10] | [11] | [12] | [13] | [14] | [15] | [16] | [17] | [18] | [19] | [20]

NC(N)=Nc1nc(CSCCC(N)=NS(N)(=O)=O)cs1
inactive: [1] | [2] | [3] | [4] | [5] | [6] | [7] | [8] | [9] | [10] | [11] | [12] | [13] | [14] | [15] | [16] | [17] | [18] | [19] | [20]
